Tested on: RIVA
Assay: growth inhibition by drug alone (1 - RLU/untreated control) (fraction); higher = stronger inhibition
Details: 177Lu-lilotomab satetraxetan 0 ug/ml
Description: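 RIVA (RI-1) ABC-DLBCL cells were pretreated or not for 18 h with 0.5 ug/ml 177Lu-lilotomab satetraxetan (600 MBq/mg), washed and seeded (3000 cells/well) on 384-well plates pre-printed with the Selleck Cambridge Cancer Compound library. Viability was read by RealTime-Glo luminescence on days 3-6 after seeding. Effect = 1 - RLU/mean RLU of the 48 untreated no-drug control wells per plate; Bliss score = (M-E)/(1-Fa).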

Row | Structure (SMILES) | growth inhibition by drug alone (10 nM, time (day): 3) | growth inhibition by drug alone (10 nM, time (day): 4) | growth inhibition by drug alone (10 nM, time (day): 5) | growth inhibition by drug alone (10 nM, time (day): 6) | growth inhibition by drug alone (100 nM, time (day): 3) | growth inhibition by drug alone (100 nM, time (day): 4) | growth inhibition by drug alone (100 nM, time (day): 5) | growth inhibition by drug alone (100 nM, time (day): 6)
1 | Cc1oc(S(=O)(=O)N2CCCCC2)cc1NC(=O)Nc1ccccc1 | 0.0245 | 0.075 | -0.0191 | -0.188 | 0.0283 | 0.0927 | 0.052 | -0.0369
2 | Cc1c(C(=O)Nc2ccc(N3C[C@@H](C)O[C@@H](C)C3)nc2)cccc1-c1ccc(OC(F)(F)F)cc1 [LDE225 (NVP-LDE225, Erismodegib)] | -0.0165 | -0.00347 | -0.0773 | -0.419 | -0.213 | -0.137 | -0.143 | -0.258
3 | COc1ccc(/C=C\c2cc(OC)c(OC)c(OC)c2)cc1O [Combretastatin A4] | 0.953 | 0.965 | 0.971 | 0.975 | 0.924 | 0.936 | 0.954 | 0.964
4 | Cc1ccc(NC(=O)c2ccc(CN3CCN(C)CC3)cc2)cc1Nc1nccc(-c2cccnc2)n1 [Imatinib (Gleevec)] | -0.0508 | -0.0897 | -0.292 | -0.626 | -0.513 | -0.311 | -0.289 | -0.464
5 | C=CC(=O)Nc1cccc(Oc2nc(Nc3ccc(N4CCN(C)CC4)cc3OC)ncc2Cl)c1 | -0.189 | -0.196 | -0.216 | -0.258 | -0.151 | -0.238 | -0.251 | -0.328

From the supplement of paper PMC6897291
